The structures appear in SMILES notation. This is part of a sample that, as a whole, favours compounds with a hit. Of some 83,000 tested, about 20% had one in any assay.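 Step 1: grow cells in 96-well plates. Step 2: add test compound at a single concentration. Step 3: incubate 48 h. Step 4: record percent growth.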 Unmarked numbers belong to inactive results. The source made the active and inactive calls.

For the assay, the system named is PC-3 prostate. The assay can be described thus: NCI-60 one-dose screen, 48 h (100 = growth as untreated, 0 = no growth, -100 = all killed). As to conditions: 10 µM unless noted. The protocol:
Growth inhibition of the PC-3 human tumor cell line is measured as a screen for anti-cancer activity. Cells are grown in 96 well plates and exposed to the test compound for 48 hours. Compounds are tested at a single concentration, which is 10^-5 M for most compounds. The reported endpoint is percent growth (GI% or GIPRCNT), where numbers from 0 - 100% represent growth inhibition, and numbers from -100% - 0 represent cell death. For example, a value of 40 represents 60% growth inhibition. A value of 0 means no net growth occurred over the course of the experiment. A value of -40 indicates 40% of cells at the beginning of the experiment died by the end of the experiment. A value of -100 means all cells are dead at the end of the experiment.
NCI-60 Human Tumor Cell Lines Screen was performed using the standard one-dose NCI protocol, which is described in more detail at https://dtp.cancer.gov/discovery_development/nci-60/default.htm.
Compounds with GIPRCNT values below 10 were considered active. Activity score was based on GIPRCNT using the following formula: […]
Score is 0 for GIPRCNT values of 100 or above, 50 for GIPRCNT values of 0, and 100 for GIPRCNT values of -100.
Turning to `CCCCCCCCCCCCCCCCCC1OC[C@H](COC(=O)O[C@@H](C(=O)O[C@H]2C[C@@]3(O)[C@@H](OC(=O)c4ccccc4)[C@@H]4[C@]5(OC(C)=O)CO[C@@H]5C[C@H](O)[C@@]4(C)C(=O)[C@H](OC(C)=O)C(=C2C)C3(C)C)[C@@H](NC(=O)c2ccccc2)c2ccccc2)O1` (stereo not given in full), the growth is 45.2%.
The same measure for `NC(=O)CNc1ccc([As]=[As]c2ccc(NCC(N)=O)cc2)cc1` (stereo not given): 58.3%.
The same measure for `COc1cccc2c1c(C(=O)c1ccco1)cn2Cc1ccc(F)cc1`: 105%; for `CC[C@H](NC(=O)[C@H]1CCCCN1C)C(=O)N(C)[C@H](C[C@@H](OC(C)=O)c1nc(C(=O)N[C@@H](Cc2ccccc2)C[C@H](C)C(=O)O)cs1)C(C)C`: 22.9%; for `CC(=O)ONc1ccc([N+](=O)[O-])c(C(F)(F)F)c1`: 95.4%.
The same measure for `c1ccc(COc2ccc3[nH]cc(CCN(Cc4ccccc4)Cc4ccccc4)c3c2)cc1`: 57.7%; for `CCOc1ccc(/C=C/[N+](=O)[O-])cc1`: 77.4%.
For the compound `COC(=O)[C@@H](NC(=O)c1cn(CCC2CCCCC2)c2ccccc12)C(C)(C)C`, the growth is 49.7%.
The same measure for `O=C(N/N=C\c1ccc(N(CCCl)CCCl)cc1)c1cccc([N+](=O)[O-])c1`: 89.1%; for `CN1C(=O)C(=Cc2cn(Cc3ccccc3)c3ccccc23)C(=O)N(C)C1=O`: 84.8%; for `O=[N+]([O-])CC(c1ccccc1Cl)c1c(-c2ccccc2)[nH]c2ccccc12` (stereo not given): 31.6%.
The figure for `O=C(CC1(O)C(=O)N(Cc2ccccc2)c2ccc(Br)cc21)c1ccc(C(=O)NCC2CCC3(CC2)OOC2(CCCCC2)OO3)cc1` (stereo not given) is -36.3% (active); for `COC(=O)[C@H](Cc1ccccc1)NC(=O)c1csc([C@@H](C[C@H](C(C)C)N(C)C(=O)[C@@H](NC(=O)[C@H]2CCCCN2C)C2CC2)OC(C)=O)n1` it is 11.3%; for `COC(=O)[C@@H](C)C[C@H](Cc1ccccc1)NC(=O)c1csc([C@@H](C[C@H](C(C)C)N(C)C(=O)[C@@H](NC(=O)CN(C)C)C2CC2)OC(C)=O)n1` it is 25.9%.
The same measure for `CS(=O)(=O)CCN1CC2CCCC(C2)C1`: 90.1%; for `O=C1CCC2(O)[C@@H]3Cc4ccc(O)c5c4[C@]2(CCN3Cc2ccoc2)C1O5` (stereo not given in full): 44.2%.
With `COc1ccc(-n2c(C)nc3cc(OC)c(OC)cc3c2=O)cc1OC`, the growth was 101%.
Take `CN(CCCCN(C)CCOS(C)(=O)=O)CCOS(C)(=O)=O`: the growth was 85.3%.
The same measure for `CCCCCCCC[N+](C)(CCCCCCCC)CCCCCCCC`: -91.3% (active).
The same measure for `O=C1CC2(CC3(Cl)C(Cl)=C(Cl)C2(Cl)C3(Cl)Cl)C(=O)O1` (stereo not given): 93.6%.
The same measure for `O=C(N/N=C\c1ccc(N(CCCl)CCCl)cc1Cl)c1cccnc1`: 92.9%; for `CC(C)[C@]12O[C@H]1[C@@H]1O[C@]13[C@]1(O[C@H]1C[C@H]1c4c(C(=O)c5ccccc5)oc(OC(=O)c5ccccc5)c4CC[C@@]13C)[C@@H]2O`: -0.741% (active); for `NC(=Nc1ccccc1)N[N+](=O)[O-]`: 94.2%.
With `c1cnc2[nH]cc(-c3csc(-c4cn(CCCCN5CCOCC5)c5ccccc45)n3)c2c1`, the growth is 25.9%.
The figure for `Oc1c(O)c(Cl)c(Cl)c(Cl)c1Cl` is 34.5%; for `CC[C@H](C)[C@H](NC(=O)C12C3C4C1C1C2C3C41NC)C(=O)N(C)[C@H](C[C@@H](OC(C)=O)c1nc(C(=O)N[C@@H](Cc2ccccc2)C[C@H](C)C(=O)OC)cs1)C(C)C` (stereo not given in full) it is 21.2%.
Consider `C[C@]12CC[C@H]3[C@@H](C[C@@H]4SC(Nc5ccccc5)=N[C@@]45CC(O)CC[C@]35C)[C@@H]1CCC2O` (stereo not given in full), for which the growth is 39.2%.
The figure for `C[Se]C(=O)c1ccccc1OC(C)=O` is 70%; for `C[C@@H]1CCC2[C@@H](C)[C@H](OC(=O)CCC(=O)NCCNC(=O)Cc3cc(=O)oc4cc(N(C)C)ccc34)O[C@@H]3O[C@]4(C)CC[C@@H]1C23OO4` (stereo not given in full) it is 19.1%.
The figure for `CCCCCCCCCCCCCCCCCCOc1ccccc1COP(=O)(O)OOCC[N+](C)(C)C` is -25.5% (active); for `Nc1nnnc2nc[nH]c12` it is 11.5%; for `CC[C@H](C)[C@H](NC(=O)[C@H]1CCCCN1C)C(=O)N(C)[C@H](C[C@@H](OC(C)=O)c1nc(C(=O)N[C@@H](Cc2ccccc2)C[C@H](C)C(=O)OC)cs1)C(C)C` it is 23.7%.
As to `Clc1cc(N2CC2)nc(N2CC2)n1`, the growth is 65.2%.
For `C/C(Cc1ccc(Cl)cc1)=C(\c1ccc(OCCN2CCOCC2)cc1)c1ccc(OC(=O)Cc2ccccc2)cc1`, the growth is 81.9%.
The same measure for `Nc1ncnc2n[nH]nc12`: 64.5%.
The figure for `COc1cc(NC(C)CCCNC2CN3CCC2CC3)c2ncccc2c1` (stereo not given) is 55.6%; for `O=C(O)C(O)C(O)C1[O][Sb]([c]2ccc([N+](=O)[O-])cc2)[O]C1CO` (stereo not given) it is 100%; for `ClCCN(CCCl)c1nc(Cl)c(C2CC(c3ccccc3)=NN2c2cc(Cl)cc(Cl)c2)s1` (stereo not given) it is 93.7%.
The same measure for `O=C(O)c1ccc([S-])cc1.[Au+].c1ccc(CN2[CH-]N(Cc3ccccc3)C(c3ccccc3)=C2c2ccccc2)cc1`: -25.6% (active).
As to `COc1cc(C=C2c3ccccc3C(=O)c3ccccc32)ccc1OCCCCOc1cc2c(cc1OC)C(=O)N1CCCC1C=N2` (stereo not given), the growth was -45.9% (active).

The record behind these values is PubChem BioAssay (NCI).
